Fam108B counter = mouse Fam108B serine hydrolase inhibitors, primary screen, counter-screen for RBBP9 inhibitor project, biochemical, fluorescence polarization; recombinant Fam108B, FP-Rh probe fluorescence polarization; inhibition, % at 9.51 µM; 300,000 compounds, 0.33% hits; AID 1947, 2009;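 active = inhibition above the screen mean inhibition plus 3 SD, computed separately per campaign, cut at about 18% in these data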;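 note: inhibitors lower polarization as less probe binds the enzyme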
PREPL inhibitor = PREPL enzyme inhibitors, primary screen, biochemical, fluorescence polarization | 320,000 compounds, 0.68% hits | recombinant PREPL, fluorescence polarization activity-based probe | AID 2751, 2010 | Prolyl endopeptidase-like (Homo sapiens), Q4J6C6 | inhibition, % at 5.96 µM; in the data active = inhibition above about 43%
Target sequence (Q4J6C6 whole entry, looked up): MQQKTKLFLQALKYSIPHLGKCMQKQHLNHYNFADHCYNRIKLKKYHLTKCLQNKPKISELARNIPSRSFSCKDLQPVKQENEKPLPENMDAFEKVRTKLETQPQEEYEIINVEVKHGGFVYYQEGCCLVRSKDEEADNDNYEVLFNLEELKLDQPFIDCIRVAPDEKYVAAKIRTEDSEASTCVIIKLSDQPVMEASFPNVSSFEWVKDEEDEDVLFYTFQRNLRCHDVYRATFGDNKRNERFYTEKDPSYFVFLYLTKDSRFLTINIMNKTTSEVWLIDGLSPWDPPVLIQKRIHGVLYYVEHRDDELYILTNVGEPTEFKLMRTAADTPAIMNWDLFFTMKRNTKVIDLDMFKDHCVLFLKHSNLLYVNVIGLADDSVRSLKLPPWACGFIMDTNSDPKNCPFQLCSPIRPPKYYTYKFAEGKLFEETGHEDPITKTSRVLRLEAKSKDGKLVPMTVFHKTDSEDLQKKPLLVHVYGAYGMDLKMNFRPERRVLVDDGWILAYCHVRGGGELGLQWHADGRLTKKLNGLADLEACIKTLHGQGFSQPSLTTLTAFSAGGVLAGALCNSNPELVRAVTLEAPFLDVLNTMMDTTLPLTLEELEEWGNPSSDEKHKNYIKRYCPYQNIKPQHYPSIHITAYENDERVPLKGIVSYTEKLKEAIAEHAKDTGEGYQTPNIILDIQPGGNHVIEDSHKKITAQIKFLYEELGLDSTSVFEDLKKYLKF
GSTO1 inh = inhibitors of recombinant GSTO1, primary screen, counter-screen for RBBP9 inhibitor project, biochemical, fluorescence polarization. inhibition, % at 5.96 µM. 300,000 compounds, 1.1% hits. activity-based probe fluorescence polarization. AID 1974, 2009;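 active = inhibition above the campaign mean inhibition plus 3 SD, cut at about 35% in these data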
LYPLA1 inh = LYPLA1 inhibitors, primary screen, counter-screen for PME1 inhibitor project, biochemical, fluorescence polarization, FP-Rh probe ABPP; AID 2174, 2009; 320,000 compounds, 0.16% hits; inhibition, % at 5.9 µM; Acyl-protein thioesterase 1 (Homo sapiens), O75608; recombinant LYPLA1;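 active = inhibition above the mean of all tested compounds plus 3 SD, set per campaign, cut at about 14% in these data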;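 note: inhibitors block serine hydrolase probe labeling of LYPLA1 so polarization falls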
LYPLA2 inh = LYPLA2 inhibitors, primary screen, counter-screen for PME1 inhibitor project, biochemical, fluorescence polarization, FP-Rh probe ABPP; Acyl-protein thioesterase 2 (Homo sapiens), O95372; recombinant LYPLA2; AID 2177, 2009; inhibition, % at 5.9 µM; 320,000 compounds, 0.38% hits;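 active = inhibition above the screen-wide mean plus 3 SD, limit set per campaign, cut at about 26% in these data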
PME-1 primary = PME-1 inhibitors via competitive probe labeling, primary screen, biochemical, fluorescence polarization, FP-Rh probe, HTS. Protein phosphatase methylesterase 1 (Homo sapiens), Q9Y570. recombinant PME-1. inhibition, % at 5.9 µM. 320,000 compounds, 0.53% hits. AID 2130, 2009;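 active = inhibition above the campaign mean of all compounds plus 3 SD, cut at about 26% in these data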;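 note: competitive labeling of PME-1 active site by serine hydrolase directed probe; inhibitors block probe labeling so polarization falls and inhibition rises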
GSTO1 inh conf = GSTO1 inhibitor hit confirmation, counter-screen for RBBP9 inhibitor project, biochemical, fluorescence polarization, triplicate. shares compounds with GSTO1 inh. recombinant GSTO1, probe fluorescence polarization. inhibition, % at 5.96 µM. 2,400 compounds, 54% hits;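 active = inhibition above the primary screen's cutoff, its mean inhibition plus 3 SD, cut at about 35% in these data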;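 note: loss of polarization as inhibitors block binding of rhodamine sulfonate ester activity probe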
GSTO1 ABPP inh = inhibitors of purified human GSTO1, late-stage follow-up, biochemical, gel ABPP, SE-Rh probe, percent inhibition; shares compounds with GSTO1 inh; recombinant GSTO1, gel ABPP SE-Rh probe fluorescence; inhibition, % at 1 µM; 130 compounds, 30% hits; AID 463110, 2010;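 active = inhibition of the enzyme GSTO1 above about 75%, limit read from the data; inactive = inhibition below that limit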
Of the large screens only hits and unclear results are named; the others gave an inactive call (follow-up assays come after a bar, where shown). Rows were chosen to be rich in hits. Some 1.9% of all compounds tested hit in one or more screens of this group.

CC(C)C1=CC2=CCC3C(C)(C(=O)O)CCCC3(C)C2CC1 (stereo not given) (tested in a mixture with another compound)	GSTO1 inh 39 | GSTO1 inh conf inactive
COC(=O)CCC(=O)OC1(C)C(=O)C=C2C=C(C3CC3)N(CCCCO)C=C2C1=O (stereo not given)	GSTO1 inh 46.0 | GSTO1 inh conf inactive
CC(C)(C)C(=O)Nc1cccc(C(=O)Nc2cc(C(=O)O)cc(C(=O)O)c2)c1	none
Cc1ccc(C2=N/C(=C\c3cccc(F)c3)C(=O)O2)cc1	none
O=[N+]([O-])c1cccc(N(CC2CO2)S(=O)(=O)c2ccccc2)c1 (stereo not given)	GSTO1 inh 101 | GSTO1 inh conf 98 | GSTO1 ABPP inh inactive
COc1ccc(C(=O)NC(C)c2ccc(-n3ccnc3)cc2)c(OC)c1 (stereo not given)	none
Cc1ccc(CNC(=O)c2ccc3c(=O)n(CC4CCCO4)c(=S)[nH]c3c2)cc1 (stereo not given)	none
O=C1C(Cl)=C(NC(=O)c2ccccc2)C(=O)C(Cl)=C1NC(=O)c1ccccc1	GSTO1 inh 78.8 | GSTO1 inh conf inactive
CC(=O)Nc1nc2cc3c(cc2s1)OCCO3	none
COC(CN(C(=O)CCl)C(C(=O)NC1CCCCC1)c1ccc(Cl)cc1)OC (stereo not given)	GSTO1 inh 73 | GSTO1 inh conf 98 | GSTO1 ABPP inh inactive
CN1C2CCC1CC(OC(=O)C(CO)c1ccccc1)C2 (stereo not given)	none
CCN1C(=O)[C@H]2[C@H]3[C@H](O)[C@H](O)C/C(=N\OC[C@@H](C)[C@H](OCc4ccccc4)C(C)C)[C@@H]3CC[C@H]2C1=O	none
CC(=O)N1CCc2[nH]c3ccc(C)cc3c2C1	GSTO1 inh 53.8 | GSTO1 inh conf inactive
Cc1ccc(CNC(=O)c2ccc(Br)o2)cc1	none
CCc1nnc(NC(=O)CSc2nnc(-c3ccco3)n2C)s1	none
Cc1ccc(-c2[nH]nc3c2C(c2ccsc2)C(C#N)=C(N)O3)cc1 (stereo not given)	none
Cc1ccc(Cl)c(NC(=O)COC(=O)c2ccccc2C(=O)c2ccc(Cl)c([N+](=O)[O-])c2)c1Cl	GSTO1 inh 49.2 | GSTO1 inh conf 52.2
S=c1[nH]c(-c2ccccc2)cn1/N=C/c1ccccc1Br	none
COc1cc(/C=N/NS(=O)(=O)c2ccc(C(C)(C)C)cc2)cc([N+](=O)[O-])c1O	GSTO1 inh 50 | GSTO1 inh conf 64
Cc1cc(C)cc(C(=O)NCC(=O)OCN2C(=O)c3ccccc3C2=O)c1	none (no result: Fam108B counter, GSTO1 inh)
COc1cc(-c2cc(=O)c3c(O)c(OC)c(OC)c(O)c3o2)ccc1O	GSTO1 inh 41.5 | GSTO1 inh conf inactive
Cc1ccc(C2CC(c3cccs3)=NN2C(=O)CCl)cc1 (stereo not given)	GSTO1 inh 87 | GSTO1 inh conf 97
O=C(CCC1CCCC1)N1CCN(C(=O)COc2ccccc2)CC1	none
C=CCN1C=C2C(=O)C(C)(OC(=O)c3ccco3)C(=O)C(C=C)=C2C=C1C1CC1 (stereo not given)	GSTO1 inh 39.1 | GSTO1 inh conf inactive
O=C(CCl)N(c1ccccc1)C1CCS(=O)(=O)C1 (stereo not given)	GSTO1 inh 79.2 | GSTO1 inh conf 85.1 | GSTO1 ABPP inh inactive
Cc1ccc(C=Nc2ccc(N(C)C)cc2)o1	GSTO1 inh 82.6 | GSTO1 inh conf inactive
Cc1ccc(NC(=O)Cc2nc(CCl)cs2)cc1	GSTO1 inh 58.1 | GSTO1 inh conf 94.6 | GSTO1 ABPP inh 87.0
Cc1cccc(N2CCN(C(=O)CSc3nnnn3C3CC3)CC2)c1C	none (no result: Fam108B counter, GSTO1 inh)
CCOc1ccc(CN(C)C(=O)CCl)cc1	GSTO1 inh 80.7 | GSTO1 inh conf 97.6 | GSTO1 ABPP inh inactive
COc1ccc(CCNC(=O)c2noc(C(C)C)c2[N+](=O)[O-])cc1OC	GSTO1 inh 38.8 | GSTO1 inh conf inactive
Oc1ccccc1-c1ccn[nH]1	none (no result: Fam108B counter, GSTO1 inh, LYPLA1 inh, LYPLA2 inh, PME-1 primary)
O=C(NNS(=O)(=O)c1ccccc1Cl)C1COc2ccccc2O1 (stereo not given)	none (no result: Fam108B counter, GSTO1 inh, LYPLA1 inh, LYPLA2 inh, PME-1 primary)
O=C(CCl)NNC(=O)c1c(O)c2ccccc2[nH]c1=O	GSTO1 inh 88.7 | GSTO1 inh conf 96.9
CC(C)COC(=O)c1ccc2c(c1O)C(=O)c1ccccc1C2=O	none
Cc1ccc(N(CC2CO2)S(=O)(=O)c2ccc([N+](=O)[O-])cc2)cc1 (stereo not given)	GSTO1 inh 88 | GSTO1 inh conf 85 | GSTO1 ABPP inh inactive
COC(=O)CCC(=O)OC1(C)C(=O)C2=CN(Cc3ccc(OC)cc3)C(c3ccc(OC)cc3)=CC2=C(Br)C1=O (stereo not given)	GSTO1 inh 38 | GSTO1 inh conf 39
O=c1c2ccccc2nc(COc2ccccc2)n1/N=C/c1ccc(O)c(O)c1	GSTO1 inh 53 | GSTO1 inh conf inactive
COCCN(C(=O)c1ccccc1OC1CCN(S(C)(=O)=O)CC1)C(C)C	none
O=C(C1=C(O)C(=O)N(CC2CCCO2)C1c1ccccc1F)c1ccco1 (stereo not given)	none
OCc1ncccc1O	none
Cc1ccccc1NCC(=O)N=Nc1c(O)[nH]c2ccc([N+](=O)[O-])cc12	GSTO1 inh 45.2 | GSTO1 inh conf 50.0
COC(=O)c1cccc2c1NC(=O)C2=O	GSTO1 inh 50.5 | GSTO1 inh conf inactive
CCOC1=C/C(=C/c2c(N)n3nc(S(=O)(=O)CC)sc3nc2=O)C=CC1=O	none
O=C(O)COc1ccc(/C=N/n2c(COc3ccccc3)nc3ccccc3c2=O)cc1	none
Oc1ccccc1/C=N/n1cnn(Cc2ccccc2Cl)c1=S	none
Nc1cc(-c2ccncc2)c[nH]c1=O	GSTO1 inh 42 | GSTO1 inh conf inactive
Nc1cnccc1Oc1cccc(C(F)(F)F)c1	none
COc1ccc(S(=O)(=O)N2CCCCC2)cc1NC(=O)CCOc1cc(C)ccc1C	none (no result: Fam108B counter, GSTO1 inh)
Cc1nc2ccccc2c(=O)n1/N=C/c1c(O)ccc2ccccc12	GSTO1 inh 63 | GSTO1 inh conf inactive
